Bioassay records deposited in PubChem by National Center for Advancing Translational Sciences (NCATS).
In the library only some 12% were active in any assay of this set; here they are far more common.
JMJD2A Tudor inh: JMJD2A Tudor domain (human) inhibition; AlphaScreen JMJD2A-Tudor / H3K4me3 peptide binding; O75164; hit rate 4.4% among 390,000; Potency, µM (doses to about 114 µM), most hits filed as inhibitors; further: nearly all actives have a fitted effect of over 50% in size
L3MBTL1 block: blocks human L3MBTL1; AlphaScreen L3MBTL1–H3K9me1 peptide binding; Potency, µM (titrated, usually from 57.1 µM), most hits filed as inhibitors; Q9Y468; hit rate 0.66% among 230,000; AID 485360; further: nearly all actives have a fitted effect of over 60% in size
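L3MBTL1 50 nM + b-AHA-H3(1-15)K9me1 75 nM, 30 min RT; compound added, 30 min RT; streptavidin donor/Ni-chelate acceptor beads 10 ug/mL each final, 30 min RT dark; AlphaScreen read.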
Sfp inh: blocks B. subtilis Sfp PPTase activity | Potency, µM, actives largely listed as inhibitors | Biochemical Sfp PPTase activity, qHTS | hit rate 3.5% among 310,000 | Q9F4F7;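 further: the enzyme is Sfp with the accession as filed and its product quenches rhodamine fluorescence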
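Sfp 15 nM + cpd, 15 min RT; start w/ rhodamine-CoA 5 uM, BHQ-2-YbbR 12.5 uM (final); 50 mM Hepes pH 7.6, 10 mM MgCl2, 0.01% NP-40, 0.01% BSA; read 525/598 nm at 0 and 30 min.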
BAZ2B inh: inhibitors of human BAZ2B bromodomain. Q9UIF8. AlphaScreen BAZ2B-H3K14Ac peptide displacement. Potency, µM (doses to about 114 µM), usual class: inhibitors. hit rate 4.4% among 360,000; further: nearly all actives have a fitted effect of over 60% in size
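AlphaScreen displacement: compounds (up to 110uM) incubated 30 min at room temperature with a preformed 50 nM BAZ2B/50 nM biotinylated H3K14Ac peptide complex in PBS pH 7.4 with Tween-20. Donor and acceptor beads at 10 ug/mL final added, 20 min light-protected before reading.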
HP1b binding inh: blocks HP1-beta chromodomain binding to methylated histone tails; P83916; AlphaScreen HP1-beta / biotin-H3K9me3 peptide binding; hit rate 0.56% among 390,000; Potency, µM (doses to about 114 µM), usual class: inhibitors; AID 540317; further: nearly all actives have a fitted effect of over 70% in size
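Compound inhibition of the preformed complex between 50 nM HP1-beta and 50 nM biotinylated H3K9me3 peptide was read by AlphaScreen. Buffer was PBS pH 7.4 with 0.01% Tween-20. Incubations ran 30 min at room temperature, with 10 ug/mL donor/acceptor beads.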
G9a inh: inhibitors of human histone lysine methyltransferase G9a. G9a H3K9 monomethylation, AlphaScreen, 2 h. Potency, µM (series often up to 102 µM), actives largely listed as inhibitors. hit rate 8.8% among 350,000. AID 504332; further: nearly all actives have a fitted effect of over 75% in size
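Step 1: enzyme (final 20 nM) with compound, 15 min RT. Step 2: substrate peptide 500 nM and SAM 20 uM, 2 h RT. Step 3: anti-H3K9me1 antibody and AlphaScreen beads, 10 min, then plate read.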
Hits are given with their value; [ ] = remark or other dose. The call rests on the fitted dose curve; in most records, active means well fitted curve in the direction sought with a large enough effect; inconclusive means small, poorly fitted or top-dose-only effect, or another doubt; inactive means no such curve, though single readings can be large; an effect the other way counts as inactive or inconclusive.

Screening CCOC(=O)N1CCc2c(sc3c2c(=O)n(-c2ccc(CC)cc2)c(=O)n3CC(=O)c2ccc(F)cc2)C1 returned JMJD2A Tudor inh inactive, BAZ2B inh inactive, HP1b binding inh inactive and G9a inh inactive.
Screening O=C(O)c1ccc2c(c1)C(=O)N([C@]1(C(=O)O)CC1c1ccccc1)C2=O (stereo partly drawn) returned JMJD2A Tudor inh inconclusive, L3MBTL1 block inactive, Sfp inh inactive, BAZ2B inh inactive and G9a inh inactive[12.7 µM].
For C/C(N)=C(/C#N)C(=O)COC(=O)c1ccc(O)cc1 the results were JMJD2A Tudor inh inactive, L3MBTL1 block inactive, Sfp inh inactive, BAZ2B inh inactive, HP1b binding inh inactive and G9a inh inactive.
Screening N#Cc1nc(COc2ccc(Br)cc2)oc1N1CCCC1 returned JMJD2A Tudor inh inconclusive, L3MBTL1 block inconclusive, Sfp inh inactive, BAZ2B inh 25.1µM, HP1b binding inh inconclusive and G9a inh inconclusive.
CCNC(=O)c1c(N)sc2c1CCCCC2 was read as L3MBTL1 block inactive, Sfp inh 35µM, BAZ2B inh inactive and G9a inh inconclusive.
Screening COCc1ccc(C(=O)N2CCCC(Nc3ccc(C(C)C)cc3)C2)s1 (stereo not drawn) returned JMJD2A Tudor inh inconclusive, Sfp inh inactive, BAZ2B inh inactive, HP1b binding inh inconclusive and G9a inh inactive.
COC(=O)[C@H]1C[C@@H]2CC[C@@H](O)C[C@@H]2N1Cc1c(F)cccc1Cl was read as Sfp inh inactive.
Cc1ccc(C)c(N2CCN(CCCNC(=O)c3ccc4nc(C(C)C)oc4c3)CC2)c1 was read as JMJD2A Tudor inh inactive, BAZ2B inh inactive, HP1b binding inh inactive and G9a inh inactive.
Screening COc1ccc(-c2nc(-c3cccc(C)c3)nc(N3CCN(C)CC3)c2C#N)cc1 returned JMJD2A Tudor inh inactive, L3MBTL1 block inactive, Sfp inh inactive, BAZ2B inh inactive, HP1b binding inh inactive and G9a inh 79µM.
COc1cc2c(cc1OC)-c1cc(Nc3ccc(C(=O)O)cc3)nc(=O)n1CC2 was read as JMJD2A Tudor inh inconclusive, Sfp inh inactive, BAZ2B inh 71µM, HP1b binding inh inconclusive and G9a inh inconclusive.
For O=C(CSc1n[nH]c(-c2ccccc2)n1)N1CCOCC1 the results were JMJD2A Tudor inh inactive, Sfp inh inactive, BAZ2B inh inconclusive, HP1b binding inh inactive and G9a inh inactive.
For O=C(CCl)Nc1c2c(nn1-c1ccccc1)CSC2 the results were JMJD2A Tudor inh 45µM, Sfp inh inactive, BAZ2B inh inactive, HP1b binding inh inactive and G9a inh inactive.
Cc1ccccc1/C=C/C1=NCCN1 was read as JMJD2A Tudor inh 20µM, L3MBTL1 block inactive, BAZ2B inh inconclusive, HP1b binding inh inconclusive and G9a inh 29.9µM.
`Cn1nc(C(=O)Nc2c(-c3ccccc3)nc3sccn23)c2ccccc2c1=O` gave JMJD2A Tudor inh inactive, L3MBTL1 block inactive, Sfp inh 40µM, BAZ2B inh inconclusive, HP1b binding inh inactive and G9a inh inactive.
Fc1ccc(NC(=S)Nc2ccc3nccnc3c2)cc1 was read as JMJD2A Tudor inh inactive, L3MBTL1 block inactive, Sfp inh inconclusive, BAZ2B inh inactive, HP1b binding inh inactive and G9a inh 40µM.
COc1ccc(N2CCN(S(=O)(=O)c3ccc4c(c3)CC(C)N4C(C)=O)CC2)cc1 (stereo not drawn) was read as JMJD2A Tudor inh inactive, BAZ2B inh inactive, HP1b binding inh inactive and G9a inh inconclusive.
For C=C(C)CSc1nnc([C@@H]2CCCN2)o1 the results were JMJD2A Tudor inh 50µM, Sfp inh inconclusive, BAZ2B inh 50µM, HP1b binding inh inactive and G9a inh inconclusive.
Screening COc1cccc(/C=N/Nc2nn3cnnc3c3ccccc23)c1 returned JMJD2A Tudor inh inactive, Sfp inh 56.2µM, BAZ2B inh inactive, HP1b binding inh inactive and G9a inh inactive.
`Cc1ccc(Cl)cc1NC(=O)CN1C(=O)CSc2ccc(S(=O)(=O)N3CCCC3)cc21` gave JMJD2A Tudor inh inactive, BAZ2B inh inactive, HP1b binding inh inactive and G9a inh inactive.
